# Experimental data published in PubChem BioAssay (EPA / NIEHS).
# Records with an inconclusive call do not appear. Activity calls are given as the source filed them. How the source made its calls: active means hit-call score of the fitted dose curve at least 0.9, where 1 is the maximum; inconclusive means response in the unintended direction; inactive means score below 0.9.
# Test: ACEA_ER_AUC_viability: ACEA Biosciences xCELLigence Real-Time Cell Analysis on Estrogen Receptor Agonism for Viability (AID 2283782);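 further: hit means loss of impedance signal meaning reduced cell growth or viability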
# Procedure, shortened: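 Viability endpoint: reduced impedance area under the curve relative to DMSO, recorded by real-time electrode sensing over ~80 h of continuous exposure. Duplicate plates of T47D in hormone-depleted medium; eight concentrations, 1:4 dilutions, 100 uM maximum.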
Structure (SMILES),AC50,outcome
C=CCCCCCCCCO,50 µM (active),–
C=C(C)OC(C)=O,–,inactive
CCC1(C)C(=O)N(Cl)C(=O)N1Cl (centres undefined),81.4 µM (active),–
C[Si](C)(C)N[Si](C)(C)C,–,inactive
CCCc1ccc(O)c(OC)c1,–,inactive
COc1ccc(C(=O)/C(Br)=C\C(=O)O)cc1,29.2 µM (active),–
CCCCC(C=O)CC (centres undefined),–,inactive
CC(C)(C)N,–,inactive
CCCC(CC)c1ccccc1 (centres undefined),–,inactive
CC(C)(CO)C(O)C(=O)NCCCO (centres undefined),–,inactive
c1ccc2sc(SSN3CCOCC3)nc2c1,84.8 µM (active),–
CO[Si](CCCS)(OC)OC,–,inactive
COCC(=O)O,–,inactive
CC(=O)CC(=O)Nc1ccccc1C,–,inactive
O=C(OCc1ccccc1)c1ccc(O)cc1,82.6 µM (active),–
CCC(C)N (centres undefined),74.5 µM (active),–
CC(C)COC(=O)CC(C(=O)OCC(C)C)S(=O)(=O)O (centres undefined),–,inactive

Structure (SMILES),AC50,outcome
C=C(C)C1CC=C(C)CC1 (centres undefined),–,inactive
Clc1cccnc1,–,inactive
CC(C)[N+](C)(CCOC(=O)C1c2ccccc2Oc2ccccc21)C(C)C,–,inactive
O=C(Cl)c1c(Cl)c(Cl)c(C(=O)Cl)c(Cl)c1Cl,–,inactive
CC(C)(O)Cc1ccccc1,27.5 µM (active),–
COC(=O)CC(C)CCC=C(C)C (centres undefined),–,inactive
CCCCC/C=C\C/C=C\CCCCCCCC(=O)O,81.4 µM (active),–
CO[Si](C)(C)OC,–,inactive
COC(=O)c1ccccc1C,–,inactive
Cc1c(Cl)cccc1Cl,–,inactive
O=C(O)CCC(=O)O,–,inactive
O=C(Nc1ccccc1)c1cc(Cl)ccc1O,82.1 µM (active),–
C=CC(C)(O)CC/C=C(\C)CC (centres undefined),50 µM (active),–
Nc1ccc(Cl)c(N)c1,73 µM (active),–
CC=C(C)C(C)=O,–,inactive
CCCCOC(=O)CCC(C)=O,–,inactive
COC(=O)c1ccc(C(=O)OC)c(C(=O)OC)c1,69.6 µM (active),–
